Source: PubChem
Six1-Eya2 inh = inhibitors of human Six1/Eya2 interaction; AlphaScreen GST-Six1/His-Eya2 binding, biochemical; active compounds read low; activity change, % (concentration not given with the values); 360,000 compounds, 0.56% hits; in the data active = activity change below about -65%; inconclusive = mostly about -30% to -63%
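AlphaScreen luminescence read after one hour at 37 °C in darkness. Pin-transferred compounds met GST-Six1 and His-Eya2 protein (5X stock 250 nM/500 nM) plus glutathione donor and Ni-chelate acceptor beads (5X, 50 ug/mL).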
TDP1 cell CPT = DT40-hTDP1 cell growth loss with CPT; chicken DT40 Tdp1-/-;hTDP1 cells + 20 nM CPT, ATP luminescence, 48 h; Potency, µM (highest dose often 46.2 µM), without a hit: at the top dose activity change, negative = growth inhibition, hits mostly inhibitors; 420,000 compounds, 12% hits; AID 686979; also: potency is read from the fitted curve at half-maximal effect; nearly all actives have a fitted effect of over 55% in size
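Chicken DT40 Tdp1-/- cells stably complemented with human TDP1 were seeded at 400 cells/well in medium containing 20 nM camptothecin, exposed to pin-transferred compounds, and grown at 37 °C for at least 48 hr. Viability was read as ATP luminescence.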
IL-1B inflam inh = inflammasome signaling inhibition, IL-1 beta readout; 360,000 compounds, 4.7% hits; THP-1 LPS/ATP IL-1B secretion, AlphaLISA, 16 h; active compounds read low; activity change, % at 57.5 µM; AID 743279; in the data active = activity change below about -50%; inconclusive = mostly about -30% to -49%
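THP-1 cells pretreated 1 hr with compounds (up to 57.5 uM final), then stimulated with LPS (250 ng/mL final) plus ATP (1.25 mM final); secreted IL-1B measured by AlphaLISA after 16 hr, decreased signal indicating inhibition.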
DT40 TDP1 no CPT = qHTS for Inhibitors of human tyrosyl-DNA phosphodiesterase 1 (TDP1): qHTS in cells in absence of CPT; DT40 Tdp1-/- hTDP1 cells, no CPT, ATP luminescence, 48 h; Potency, µM (titrated, usually from 46.2 µM), inactives show at the top dose activity change, negative = growth inhibition, usual class: inhibitors; 420,000 compounds, 15% hits; also: potency is read from the fitted curve at half-maximal effect; nearly all actives have a fitted effect of over 55% in size
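Growth of hTDP1-complemented DT40 Tdp1-knockout cells is measured by ATP luminescence after at least 48 hr compound exposure at 37 °C, with DMSO substituting for the 20 nM CPT used in the parallel screen.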
TDP1 inh = inhibitors of human tyrosyl-DNA phosphodiesterase TDP1. Potency, µM (doses to about 130 µM), inactives show at the top dose activity change, negative = inhibition, most hits filed as inhibitors. AID 485290. recombinant TDP1, AlphaScreen DNA substrate cleavage. 350,000 compounds, 0.28% hits; also: potency is read from the fitted curve at half-maximal effect; nearly all actives have a fitted effect of over 40% in size
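Enzyme-compound mixtures sat 15 min at room temperature, followed by a 5 min reaction with 15 nM final substrate and 10 min with AlphaScreen beads. Recombinant human Tdp1 was used at 1 nM final.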
CtBP-E1A blk = inhibitors of CtBP/E1A interaction; activity change, % (no concentration beside the values); AlphaScreen GST-E1A/His-CtBP binding, 1536-well; active compounds read low; 340,000 compounds, 0.49% hits; in the data active = activity change below about -65%; inconclusive = mostly about -30% to -63%
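AlphaScreen with 125 nM GST-E1A and 125 nM His-CtBP (5X stocks) in Tris pH 8.0, 300 mM NaCl, BSA, Tween 20, TCEP. Compounds preincubated 2 h at 37 deg C, then glutathione donor/nickel acceptor beads added for 1 h at 37 deg C in dark.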
The depositor's hits bear a star; ? = inconclusive; · = no result given; [ ] = dose if it differs, or a comment. Compounds with a hit are over-represented: about 18% of the library has one in this group of screens. Unless noted, calls follow the shape of the dose curve; as a rule, active = well fitted curve in the direction sought with a large enough effect; inconclusive = small, poorly fitted or top-dose-only effect, or another doubt; inactive = no such curve, though single readings can be large; an effect the other way counts as inactive or inconclusive. % is scaled to controls: 0 for no effect and ±100 for the full control effect.

SMILES	Six1-Eya2 inh	TDP1 cell CPT	IL-1B inflam inh	DT40 TDP1 no CPT	TDP1 inh	CtBP-E1A blk
CCOCCC(=O)Nc1ccc2c(c1)c(=O)n(C)n2C/C=C/c1ccccc1	-7	4.6µM*	72	3.3µM*	·	-3
NC(Cc1ccccc1)c1csc(NC(=O)c2cccc(OC(F)(F)F)c2)n1 (configuration not stated)	1	7.3µM*	·	7.3µM*	·	-20
CCCSc1ccc([C@@H]2[C@H]3C(=O)N(CC)C(=O)[C@H]3[C@]3(C(=O)OC)CCCN23)cc1	3	?	5	?	1%	-3
C=CC[C@@H](Cc1ccc(F)cc1)C(=O)OC[C@H]1CCCN1C(=O)[C@H](CC=C)CC(=O)N[C@H](CO)Cc1ccccc1	-3	21µM*	-3	?	-1%	-15
Cc1ccc(-n2cnc(=O)c3cccnc32)cc1	3	-6%	20	-11%	6%	5
Cc1ccc(NC(=O)CSc2nc3ccc(NC(=O)COc4ccc(C)cc4)cc3s2)cc1	·	10µM*	·	18µM*	-2%	·
CC(C)Nc1ncnc2ccc(Br)cc12	-1	4.1µM*	-6	4.1µM*	5%	-2
CCn1c2ccccc2c2nnc(SC3CCOC3=O)nc21 (configuration not stated)	·	-17%	·	-10%	·	·
OCC1OC(Oc2cccc3cccnc23)C(O)C(O)C1O (configuration not stated)	·	-11%	·	6%	13%[56.1 µM]	·
CCn1c(SCC(=O)Nc2ccccc2N2CCCCC2)nc2c1c(=O)n(C)c(=O)n2C	16	18µM*	-7	16µM*	8%	0
O=C(C1CC1)N1CCC(c2nc(-c3ccc(S(=O)(=O)N4CCCC4)cc3)no2)CC1	-1	?	20	21µM*	6%	4
O=C(NCC(=O)N(c1cccnc1)C(C(=O)NCc1ccco1)c1ccccc1)c1ccco1 (configuration not stated)	-4	2%	21	5%	0%	-2
O=S(=O)(CCSc1nc2ccccc2o1)c1nc2ccccc2s1	1	4.1µM*	-99*	3.7µM*	2%	5
CC(=O)c1ccc(-c2c(C3C4C=CCC(C)C4C(=O)N3Cc3ccccc3)ccc3ccccc23)cc1 (configuration not stated)	·	·	·	·	9%	·
CCOc1ccc(N2C(=O)S/C(=C\c3ccc(O)c(OCC)c3)C2=O)cc1	-1	-101%	-53*	16µM*	·	-4
O=C1CSC(=S)N1Cc1cccnc1	-2	4.6µM*	-84*	4.6µM*	9%	-6
CCCCN(C)C(=O)c1oc2ccc(S(=O)(=O)N3CCCCCC3)cc2c1C	26	18µM*	-68*	?	2%	58
CSc1nc2ccc(NC(=O)C3CCCO3)cc2s1 (configuration not stated)	-12	-22%	-5	-22%	7%	-7
CCn1c(CCl)nc2cc(S(=O)(=O)N3CCOCC3)ccc21	-4	7.3µM*	-101*	2.9µM*	1%	-4
COc1cccc(CNC(=O)COC(=O)c2ccc(-c3ccc(O)cc3)cc2)c1	-6	?	60	3.3µM*	·	-5
CCc1ccccc1NC(=O)CSc1nc2cc(C(=O)NCC3CCCO3)ccc2c(=O)n1CC1CCCO1 (configuration not stated)	2	?	-22	?	·	-9
O=C(N/N=C/c1c[nH]c2ccccc12)C1CC1c1ccccc1 (configuration not stated)	-15	12µM*	26	21µM*	-3%	5
Cc1cccc(C)c1Nc1c(-c2ccsc2)nc2ccc(Cl)cn12	·	?	·	7.3µM*	-3%	·
Cc1c2cnn(CC(=O)N3CCN(c4ccc(F)cc4)CC3)c(=O)c2c(C)n1Cc1ccc(F)cc1	·	23µM*	·	7.3µM*	3%	·
Cc1ccc(C(=O)Nc2oc(-c3ccccc3)cc2C#N)cc1	-6	-19%	0	?	8%	0
SMILES	Six1-Eya2 inh	TDP1 cell CPT	IL-1B inflam inh	DT40 TDP1 no CPT	TDP1 inh	CtBP-E1A blk
CC1=CN2C(=N)/C(=C\c3cn(CCCOc4ccccc4)c4ccccc34)C(=O)N=C2S1	1	15µM*	-2	?	5%	-11
CCOC(=O)c1c(NC(=O)c2nn(CC)cc2Br)c(C#N)cn1-c1ccccc1	-3	?	?	21µM*	5%	8
COc1ccc(CN2CCN(C(=O)C3CCC(CNS(=O)(=O)c4ccc(C)cc4)CC3)CC2)c(OC)c1OC (configuration not stated)	1	?	-12	21µM*	-2%	-12
CCN(Cc1ccccc1)C(=O)c1cccnc1	21	-13%	26	?	2%	8
CN(C(=O)c1cccc(NC(=O)Cc2cccc([N+](=O)[O-])c2)c1)C1CCC1	-6	?	-29	?	3%	5
O=C(COC(=O)/C=C/c1cccs1)Nc1nc(-c2ccccc2)cs1	8	16µM*	-13	13µM*	1%	-8
O=C1C(=Cc2ccccc2Cl)CCc2ccccc21	-1	-74%	?	?	·	-14
Cc1ccc(S(=O)(=O)N2CCC(C(=O)N(C)C3CCS(=O)(=O)C3)CC2)cc1 (configuration not stated)	6	23µM*	24	?	3%	4
Cc1ccc(Cn2c(C)c(C(=O)NCC(C)C)sc2=O)cc1	0	?	-24	?	·	8
Cc1ccc2c(CNCc3cccc(Cl)c3)c(C(=O)O)n(Cc3ccc(F)cc3Cl)c2c1	·	3.3µM*	·	3.3µM*	8%	·
O=C(COC(=O)/C=C/c1ccc(Br)o1)Nc1ccccc1F	·	·	·	·	16µM*	·
Cc1cc(-c2ccc(C)c(S(=O)(=O)NCCCN3CCN(c4ccccc4)CC3)c2)on1	-17	?	-7	23µM*	5%	·
CC(C)(C)C(=O)Nc1ccc(N2CCN(c3ccc(C(F)(F)F)cn3)CC2)nc1	-9	?	42	1.5µM*	5%	9
COC(=O)c1ccccc1NC(=O)c1oc2ccc3c(c2c1C)C(=O)CC(C)(C)O3	·	0%	·	-6%	8%	·
COC(=O)C(=O)Nc1cccc2cccnc12	·	·	·	·	1%	·
COc1ccc(C)cc1S(=O)(=O)N(CC(=O)Nc1cccc([N+](=O)[O-])c1)c1cc(C)cc(C)c1	-2	-12%	0	?	4%	21
CN(C)CCOC(=O)C12CC3(C)CC(C)(CC(C)(C3)C1)C2	-1	-17%	?	-5%	3%	32
COc1ccc(Cc2nc(C(=O)NCc3ccccc3OC)cs2)cc1	-7	?	2	?	2%	6
CSc1ccc(Cn2c(C)c(C(=O)NCc3ccc(F)cc3)sc2=O)cc1	-5	23µM*	?	?	·	-5
O=C(CSc1nc(=O)n2ccccc2n1)Nc1cccc2ccccc12	-3	8%	16	-9%	·	-1
Cc1ccc2c(c1)c1c3n2CCN(C(=O)C2CC2)C3CCC1 (configuration not stated)	-16	?	-11	?	5%	-4
